Compound activity deposited in PubChem BioAssay by The Scripps Research Institute Molecular Screening Center.
In the library only some 3.4% were active in any assay of this set; here they are far more common.
FBW7 activator: FBW7 E3 ligase activators, primary screen, biochemical, AlphaScreen, human; F-box/WD repeat-containing protein 7 (Homo sapiens), Q969H0; AlphaScreen FBW7–phospho-cyclin E peptide binding, activator screen; normalized activity (activation), % at 26.1 µM; 650,000 tested, 0.13% active; AID 1259310, 2017; in the data active = normalized activity above about 1.9%;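 also: purified mutant Fbw7 with reduced substrate affinity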
GPR151 ag: activators of human GPR151, primary screen, cell-based, PathHunter beta-arrestin, luminescence. G-protein coupled receptor 151 (Homo sapiens), Q8TDV0. PathHunter beta-arrestin GPR151 cells. activation, % at 11.2 µM. 650,000 tested, 1% active. AID 1508602, 2020; in the data active = activation above about 4.9%;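 also: 0% = median of compound wells and 100% = cells with positive control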
Target sequence (Q8TDV0 whole entry, looked up): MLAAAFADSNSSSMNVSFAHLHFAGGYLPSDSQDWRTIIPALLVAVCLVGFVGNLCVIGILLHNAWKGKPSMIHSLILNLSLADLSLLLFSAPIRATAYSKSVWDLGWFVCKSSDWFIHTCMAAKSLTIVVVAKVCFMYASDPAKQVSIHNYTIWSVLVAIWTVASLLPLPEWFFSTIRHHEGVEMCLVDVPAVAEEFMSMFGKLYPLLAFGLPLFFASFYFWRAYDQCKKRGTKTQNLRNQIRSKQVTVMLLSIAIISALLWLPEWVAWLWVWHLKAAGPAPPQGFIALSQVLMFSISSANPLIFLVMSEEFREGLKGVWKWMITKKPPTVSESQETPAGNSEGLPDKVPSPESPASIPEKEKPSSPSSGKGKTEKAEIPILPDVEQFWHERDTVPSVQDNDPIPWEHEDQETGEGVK
TEAD-YAP block: TEAD-YAP interaction inhibition, primary screen, TEAD-YAP interaction inhibitor project, luminescence, HEK-TIYL cells. TEAD-Gal4/YAP UAS-luciferase luminescence. 640,000 tested, 1.4% active. inhibition, % at 9.12 µM; in the data active = inhibition above about 32%;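 also: 0% = median of test compound wells and 100% = reference inhibitor wells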
MITF primary: MITF inhibitors, primary screen, biochemical, AlphaScreen, human; inhibition, % at 2.6 µM; 650,000 tested, 0.91% active; AlphaScreen MITF homodimerization, bead proximity signal; AID 1259374, 2018; in the data active = inhibition above about 50%;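 also: 0% = vehicle wells with protein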
Starred values were filed as active, the others as inactive.

SMILES	FBW7 activator	GPR151 ag	TEAD-YAP block	MITF primary
c1ccc2c(c1)nnn1c3ccccc3nc21	0.0	-9.2	34.8*	4.1
O=C(N/N=C/c1ccc(O)c2ncccc12)c1ccco1	-0.3	1.1	-33.2	104.0*
O=C(COC(=O)c1ccccc1O)Nc1ccc([N+](=O)[O-])cc1Cl	0.1	0.3	11.5	6.5
O=C(N/N=C\c1ccc(O)cc1)c1ccccn1	-0.2	-7.1	42.1*	6.4
O=C1C(Cl)=C(NCCN2CCCCC2)C(=O)c2ccccc21	0.0	-4.4	40.6*	8.6
COc1ccc(CCNC(=O)c2csc(Nc3ccc(N4CCOCC4)cc3)n2)cc1	0.2	1.2	71.4*	14.2
Cc1cc(C)cc(NC(=O)CSc2nnc(NC(=O)c3ccco3)s2)c1	0.0	1.2	6.8	2.4
Cn1c(Nc2nc(NCCO)c3ncn(-c4ccsc4)c3n2)nc2ccccc21	-0.3	-2.6	14.1	4.1
CN1CCN(c2nc(-c3ccc(C(C)(C)C)cc3)nc3ccccc23)CC1	-0.5	-1.8	82.2*	9.0
CC1=C(C(=O)OC2CCCCC2)C(c2ccc(Br)cc2)C2=C(CCCC2=O)N1 (centres undefined)	-0.1	-1.1	-4.3	-1.0
Oc1c(C(c2ccc(Cl)cc2)N2CCOCC2)ccc2cccnc12 (centres undefined)	-0.1	-0.4	77.5*	-5.1
CC(C)n1cnc2c(NCc3nc4ccccc4[nH]3)nc(Nc3ccccn3)nc21	0.6	0.7	85.0*	0.2
COc1ccccc1CNC(=O)c1sc2nc(C)nc(N3CCN(c4ccccn4)CC3)c2c1C	0.7	-0.3	-3.4	21.5
O=C(CSc1n[nH]c(-c2ccccc2)n1)Nc1ccccc1Cl	0.8	-2.0	-8.4	4.0
C[C@H](O)[C@H]1NC(=O)[C@@H]2C[C@H](NC(=O)c3cc(F)cc(F)c3)CN2C1=O	-0.1	-0.5	-7.8	-5.8
Cc1cc(C)c(C#N)c(SCc2nnc(-c3ccc(Cl)cc3)o2)n1	-0.1	-0.7	29.0	3.9
CCCCNC(=O)c1ccc2c(c1)N(Cc1ccccc1F)C(=O)CS2	-0.3	-0.3	9.2	-8.8
CC(=O)Nc1cnn(-c2ccc(C(=O)NC3CCCc4ccccc43)cc2)c1 (centres undefined)	-0.3	-1.9	-4.8	-13.9
Cc1ccc(C)c(OCC(=O)Nc2ccccc2C(N)=O)c1C	0.6	-1.9	48.3*	9.3
Cc1cc(C(=O)N2CCCC(c3nc(-c4ccncc4)ncc3-c3ccccc3C)C2)no1 (centres undefined)	0.0	1.1	58.3*	-7.5
O=[N+]([O-])c1cc(S(=O)(=O)N2CCOCC2)ccc1Sc1nc2ccccc2s1	-0.3	2.3	-0.1	12.2
CCCNc1nc(-c2ccc(N3CCOCC3)nc2)nc2nc[nH]c12	0.1	-1.1	0.5	2.3
Oc1ccc(CCNc2nc(Nc3cnccn3)nc3c2ncn3C2CCCCC2)cc1	0.1	-0.3	40.1*	-7.3
CC(C)c1ccc2oc(-c3ccc(NC(=O)COc4ccccc4)cc3)nc2c1	0.0	-0.9	68.7*	-2.6
CCc1ccccc1NC(=O)CN(c1cccc(Cl)c1)S(C)(=O)=O	0.5	0.0	6.2	14.9
SMILES	FBW7 activator	GPR151 ag	TEAD-YAP block	MITF primary
COc1ccc(NS(=O)(=O)c2cccc3c(S(=O)(=O)Nc4ccc(OC)cc4OC)cccc23)c(OC)c1	0.0	4.3	-0.2	3.3
Oc1ccc(CCNc2nc(Nc3cnccn3)nc3nc[nH]c23)cc1	0.0	0.2	39.0*	-4.5
O=C(Nc1ccccc1Br)c1cc(S(=O)(=O)NCc2ccco2)ccc1F	-0.1	-2.3	-0.4	-4.2
CCOC(=O)c1ccc(CN(Cc2ccccc2)S(=O)(=O)c2ccc(OC)cc2)cc1	0.1	0.9	0.3	-140.0
CCN(CC)Cc1cc(O)c(CN(CC)CC)cc1O	-0.1	-1.0	4.2	76.0*
O=C(O)C1Nc2c(O)ccc(Br)c2C2C=CCC12 (centres undefined)	-0.3	-0.1	2.0	85.7*
COc1ccc(-c2cc(=O)c3cc(O)ccc3o2)cc1	0.5	-2.8	43.1*	8.8
O=C(Nc1ccccc1C(=O)N1CCCCC1CCO)c1cccc([N+](=O)[O-])c1 (centres undefined)	0.1	-3.2	7.3	-3.4
CC(=O)NCc1ccc(-c2nc3ccccc3s2)cc1	0.0	-4.6	-3.2	-4.0
Cn1c(N)c(C#N)c2nc3ccccc3nc21	0.8	1.0	-2.1	8.5
Cc1nc2ncnn2c(C)c1CCC(=O)Nc1ccc(Br)cn1	-0.1	1.3	1.7	10.7
Cc1cccc(C(=O)Nc2snc(Cl)c2C#N)c1	0.1	-0.2	38.6*	-0.4
CCOC(=O)/C=C(\C)Nc1cc([N+](=O)[O-])ccc1OC	-0.2	0.6	-6.4	3.3
COc1ccc2[nH]c3nc4cc(C)c(C)cc4nc3c2c1	-0.1	0.3	42.7*	-3.4
NNC(=O)c1ccc(Oc2ccc(O)cc2)cc1	0.1	-1.8	-0.5	-2.4
CCc1ccc(NS(=O)(=O)c2ccc(Br)c(OC)c2)cc1	-0.2	-0.1	-12.1	1.1
Cc1nc(SCC(=O)N(C(C)C)C(C)C)c2c(C)c(C)sc2n1	0.0	1.1	50.9*	-3.9
COCCNC(=O)c1cc(C)nn1-c1ccccc1	0.0	2.2	4.8	0.8
O=C(NCCc1ccccc1)c1ccc2cncc(-c3ccccc3)c2n1	-0.1	0.1	47.3*	-12.6
O=C(O)C1CSC(c2ccncc2)N1 (centres undefined)	-0.4	1.3	-3.2	8.4
CCOc1ccc(NS(=O)(=O)c2ccc(CN3C(=O)c4cccnc4C3=O)cc2)cc1	-0.1	0.6	-2.5	5.2
CCC(C)C(=O)N1CCC(C(=O)Nc2ccc(-c3nc4ccccc4o3)cc2)CC1 (centres undefined)	-0.1	1.3	-7.2	-9.4
O=C1C=CC2=C3c4cc(O)c(O)cc4CC3(O)COC2=C1O (centres undefined)	-0.3	-1.1	-15.8	91.5*
CCOC(=O)c1cc(C(C)C)sc1NC(=O)/C=C/C(=O)O	0.1	0.0	45.2*	12.9
COC(=O)c1c(C)[nH]c(C(=O)/C(C#N)=C\C=C\c2ccccc2)c1C	0.0	1.3	21.1	7.5
Cc1cccc(-c2cc(C(=O)NCCCCc3ccccc3)c3ccccc3n2)c1	0.4	0.9	17.2	14.2
COc1ccc(-c2nnc3sc(NC(=O)COc4ccc(C)cc4)nn23)cc1OC	-0.1	-1.5	10.6	-5.3
CC(=O)NNc1nc(-c2cccc3ccccc23)cs1	0.0	-1.1	-10.0	4.4
Cc1cccc(N(C)c2ccnc3c(-c4cccc(CO)c4)cnn23)c1	-0.1	0.5	76.4*	-3.6
